Measurements: PubChem BioAssay (NCI)
Compounds without any hit were thinned out: in the full panel of roughly 83,000, 20% have a hit.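 Cells were grown in 96-well plates and exposed to the test compound at a single concentration for 48 hours; results are reported as percent growth, with values below 10 considered active.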 A number with no mark means an inactive call. Active and inactive are the calls of the source.

Experiments:
Experiment in all cases: NCI-60 one-dose screen, 48 h (100 = growth as untreated, 0 = no growth, -100 = all killed)
Conditions in all cases: 10 µM unless noted
NCI-H23 lung = test system: NCI-H23 lung
NCI-H226 lung = test system: NCI-H226 lung
NCI-H322M lung = test system: NCI-H322M lung
HOP-62 NSCLC = test system: HOP-62 NSCLC
NCI-H460 lung = test system: NCI-H460 lung
HOP-92 NSCLC = test system: HOP-92 NSCLC
NCI-H522 lung = test system: NCI-H522 lung
A549/ATCC NSCLC = test system: A549/ATCC NSCLC
786-0 renal = test system: 786-0 renal
COLO 205 colon = test system: COLO 205 colon

Row | SMILES | growth (NCI-H23 lung) [%] | growth (NCI-H226 lung) [%] | growth (NCI-H322M lung) [%] | growth (HOP-62 NSCLC) [%] | growth (NCI-H460 lung) | growth (HOP-92 NSCLC) [%] | growth (NCI-H522 lung) [%] | growth (A549/ATCC NSCLC) [%] | growth (786-0 renal) [%] | growth (COLO 205 colon)
1 | CN1CCN(c2ccc(Nc3ncc(C(N)=O)c(NCCCNC(=O)C4CCC4)n3)cc2)CC1 | 70.4 | 62.1 | 75.8 | 34 | 78.9% | 113 | 77.3 | 78.2 | 90.2 | -5.21% (active)
2 | CCOC(=O)c1cnn(-c2ccc(S(N)(=O)=O)cc2)c1N | 95.5 | 92 | 99.8 | 95.9 | 104% | 105 | 96.2 | 103 | 95.6 | 140%
3 | CCNC(=O)Oc1ccc(/C(=C(/C)Cc2ccc(OC)cc2)c2ccc(OCCN(CC)CC)cc2)cc1 | 78.2 | 91.9 | 76.9 | 76.3 | 13.5% | 43.3 | 58.1 | 51.7 | 53.8 | -69.1% (active)
4 | CCN1C(=O)/C(=c2\sc3n(c2=O)C2C(NN=3)N(CC)C(=O)N2CC)c2ccccc21 (stereo not given) | 34.5 | 103 | 46.5 | 32.1 | 4.65% (active) | 39.2 | 19.9 | 32.8 | 30.9 | -11.5% (active)
5 | O=C(/C=C/c1ccc([N+](=O)[O-])cc1)c1ccccc1 | 93.2 | 85 | 102 | 83 | 105% | 75.9 | 70.4 | 83.3 | 89.1 | 87.2%
